Screening results as filed in PubChem BioAssay.
Most compounds without a hit are left out; they make up all but 8.6% or so of the library.
MARV entry inh: blocks Marburg virus binding or cell entry; AID 720532; Potency, µM (highest dose often 49.2 µM), most hits filed as inhibitors; Marburg virus pseudotype entry/binding inhibition, cell-based; actives 6.5% (n = 18,000)
LASV entry inh: blocks Lassa virus binding or cell entry; Lassa virus pseudotyped entry inhibition, cell-based qHTS; Potency, µM (series often up to 49.2 µM), most hits filed as inhibitors; actives 4.1% (n = 18,000)
Hits are given with their value; n = inactive; u = inconclusive; x = not tested or not shown; ! = repeats disagree; [ ] = dose if it differs, or a comment. Calls follow the shape of the full dose curve; tested in HEK293 cells.

SMILES	MARV entry inh	LASV entry inh
COc1cccc(CNc2ncnc3sc(C(=O)N4CC5CCC4C5)c(C)c23)c1OC (centres undefined)	n	n
COCCN1C(=O)NC(CCc2ccccc2)C(C(C)=O)=C1C (centres undefined)	n[8.59 µM]	n[8.59 µM]
Cc1c(C(=O)NCC2(N3CCOCC3)CCCC2)cnn1-c1nccc(-c2ccccc2F)n1	u	n
COc1cc2c3cc1Oc1c(OC)c(OC)cc4c1[C@@H](Cc1ccc(O)c(c1)Oc1ccc(cc1)C[C@@H]3N(C)CC2)N(C)CC4	2.82µM	11.2µM
COc1ccc2cc1Oc1ccc(cc1)C[C@H]1c3cc(c(OC)cc3CCN1C)Oc1c(OC)c(OC)cc3c1[C@@H](C2)N(C)CC3	2.2µM	u
O=C(CCCN1CCN(c2ccccn2)CC1)c1ccc(F)cc1	n	n
OC[C@H]1O[C@H](C#Cc2ccccc2)C=C[C@@H]1O	n[8.59 µM]	n[8.59 µM]
COc1ccc2c(c1)C13CCCC[C@@H]1C(C2)N(C)CC3 (some centres undefined)	u	n
COC(=O)[C@@]1(C=C2c3ccc(F)cc3[C@@H](OC)[C@@H]2C)[C@@H]2OCCC[C@@H]21	n[8.59 µM]	n[8.59 µM]
COc1ccc(C(OCCN2CCC[C@@H](C(=O)O)C2)(c2ccc(OC)cc2)c2ccc(OC)cc2)cc1	n	6.3µM
CN1CCN(CCCN2c3ccccc3Sc3ccc(Cl)cc32)CC1	10µM	20µM!
Cc1cnc(SCc2ccccn2)nc1C1CCCN(C(=O)c2scc3c2CCCC3)C1 (centres undefined)	10µM	u
COc1ccc(CCN(C)CCCC(C#N)(c2cc(OC)c(OC)c(OC)c2)C(C)C)cc1OC (centres undefined)	32µM	n
C[C@H](ON=C1[C@H]2CCn3c(=O)n(-c4ccccc4)c(=O)n3[C@@H]2[C@H](O)[C@@H]2O[C@H]12)c1cn([C@H](CO)Cc2ccccc2)nn1	n[8.59 µM]	n[8.59 µM]
CC(C)=CCN1C(=O)[C@@]2(CC(C)=CC[C@@H](COc3ccccc3)O2)c2ccccc21	n[8.59 µM]	n[8.59 µM]
CCN1C(=NCc2cccc(Cl)c2)N[C@@H](CCc2ccccc2)[C@H](C(=O)OC)[C@H]1C	n[8.59 µM]	n[8.59 µM]
Oc1ccc2c3c1O[C@H]1c4[nH]c5ccccc5c4C[C@@]4(O)C(C2)N(CC2CC2)CCC314 (some centres undefined)	13µM	u
C[C@@H]1CC2=CCCC2[C@]2(O1)C(=O)N(Cc1ccc(Br)cc1)c1cccc(Br)c12 (some centres undefined)	n[8.59 µM]	x
C[C@@H]1CC=C[C@@H]2[C@H]1C(=O)N(Cc1ccccc1)[C@H]2c1cccc(Br)c1	n	n
CCS(=O)(=O)c1ccc(OC)c(Nc2ncc(-c3cccc(C(C)=O)c3)o2)c1	n	n
CN=C1C=CC(=C(c2ccc(N(C)C)cc2)c2ccc(N(C)C)cc2)C=C1	2.82µM	3.55µM
CC(=O)O[C@H]1C[C@H](O[C@H]2[C@@H](O)C[C@H](O[C@H]3[C@@H](O)C[C@H](OC4CC[C@@]5(C)C(CC[C@@H]6[C@@H]5CC[C@]5(C)[C@@H](C7=CC(=O)OC7)[C@@H](O)C[C@]65O)C4)O[C@@H]3C)O[C@@H]2C)O[C@H](C)[C@H]1O[C@@H]1O[C@H](CO)[C@@H](O)[C@H](O)[C@H]1O (some centres undefined)	u	2.8µM
Nc1ccc(/C=C/c2ccc(N)cc2S(=O)(=O)O)c(S(=O)(=O)O)c1	25.1µM	n
COC(=O)N[C@H](C(C(=O)OC)=C(C)NCc1ccccc1)c1cccs1	n[8.59 µM]	x
C[C@H]1CC[C@@H]2[C@@H](C)[C@H]3[C@H](C[C@H]4[C@@H]5CC=C6C[C@@H](O[C@]7(O[C@H]8O[C@@H](C)[C@@H](O)[C@@H](O)[C@@H]8O)C[C@@H](O[C@@H]8O[C@H](CO)[C@@H](O)[C@H](O)[C@@H]8O)[C@@H](O)[C@H](CO)O7)CC[C@]6(C)[C@H]5CC[C@@]34C)N2C1	n	n
SMILES	MARV entry inh	LASV entry inh
c1ccc(-c2csc(-c3nc4ccccc4[nH]3)n2)cc1	n	u
COc1ccc(CCN(C)CCc2ccc(OC)c(OC)c2)cc1OC	n	n
CCCCCCN1C[C@H](O)[C@@H](n2cc(-c3ccc(F)cc3)nn2)C[C@H]1c1ccccc1	u	n
CC(C)(C)NCC(O)CSc1nc(-c2ccc(C(N)=O)s2)cs1 (centres undefined)	n	n
COc1ccc(O[C@H]2C=C[C@@H](c3ccccc3)O[C@H]2COC(=O)CCC(C)=NO[C@@H](C)c2cc(-c3c(C)cc(C)cc3C)no2)cc1	n[8.59 µM]	n[8.59 µM]
CC(=O)O[C@H]1[C@H]2O[C@]23[C@@H]2CC[C@@H]4C[C@@H](O)CC[C@]4(C)[C@H]2CC[C@]3(C)[C@H]1c1ccc(=O)oc1	0.089µM	0.2µM
C[C@@H]1C[C@H]2CC(=O)N3[C@H](CC(=O)N2[C@H]1c1ccccc1)C[C@@H](C)[C@@H]3c1ccccc1	n[8.59 µM]	n[8.59 µM]
CCCCCCC#C[C@@H]1C=C[C@H](OC(=O)OCC)[C@@H](COC(=O)OCC)O1	n[8.59 µM]	n[8.59 µM]
FC(F)(F)c1cnc(-c2cc3c(c(OCC4CCCO4)c2)OCCN(Cc2cccn2-c2nccs2)C3)c(Cl)c1 (centres undefined)	n	n
O=C(O[C@@H]1Cc2c(O)cc(O)cc2OC1c1ccc(O)c(O)c1)c1cc(O)c(O)c(O)c1 (some centres undefined)	13µM	n
COc1cc(N2CCN(C(C)C)CC2)ccc1Nc1nc(Nc2cccc(F)c2C(=O)O)c2cc[nH]c2n1	n	n
C=CCCC1(CCC)C(=O)C(=C(O)c2ccccc2)C(=O)C(CCC)=C1OC (centres undefined)	n[8.59 µM]	n[8.59 µM]
CN1CCN(CCCN2c3ccccc3Sc3ccccc32)CC1	14µM	u
COc1ccc(O[C@@H]2[C@H](O)CO[C@@H]2C=CC#Cc2ccccc2)cc1	n[8.59 µM]	n[8.59 µM]
CC(C)CCC[C@@H](C)[C@H]1CC(=O)C2=C3CC[C@H]4C[C@@H](O)CC[C@]4(C)[C@H]3CC[C@@]21C	n	n
C[n+]1cc2c3c(ccc2c2ccc4cc5c(cc4c21)OCO5)OCO3	6.31µM	20µM
O=C1OC2(CCCCC2)CC2=C1[C@H]1O[C@](c3ccsc3)(Cc3c1ccc1ccccc31)O2	n[8.59 µM]	n[8.59 µM]
CCC(C)c1cc([N+](=O)[O-])cc([N+](=O)[O-])c1OC(C)=O (centres undefined)	n	n
CC(C)=CCCC(C)=CCN1C(=O)[C@]2(O[C@H](COc3ccccc3)CC3=CCCC32)c2c(Br)cccc21 (some centres undefined)	n[8.59 µM]	n[8.59 µM]
CCCCCCN1C[C@@H](n2cc(C3CC3)nn2)[C@H](O)C[C@H]1c1ccc(C)cc1	n	x
COc1ccc(-c2ccc3c(NC(=O)C4CC4)n[nH]c3n2)cc1	n	n
C[C@]12CC[C@H]3[C@@H](CC=C4C[C@@H](O)CC[C@@]43C)[C@@H]1CC[C@@H]2O	n	n
O=C(Nc1ccccc1)OCC(CN1CCCCC1)OC(=O)Nc1ccccc1 (centres undefined)	12.6µM	n
Cc1cc2c(c(=O)n1Cc1ccccc1)[C@H]1O[C@](c3ccsc3)(Cc3cc(C#N)ccc31)O2	n[8.59 µM]	n[8.59 µM]
CCOC(=O)C(CCc1ccccc1)NC(C)C(=O)N1CCCC1C(=O)O (centres undefined)	n	n
SMILES	MARV entry inh	LASV entry inh
C[C@@H]1[C@@H](c2ccccc2)c2cc3ccccc3nc2-c2nc3ccccc3cc2[C@H]1C(=O)N1CCCC1	n[8.59 µM]	n[8.59 µM]
O=C1C[C@@H](c2ccc(O)cc2)Oc2cc(O)cc(O)c21	n	n
Cc1c(C(=O)NCCc2ccccn2)cnn1-c1nccc(-c2cccs2)n1	n	n
O=C(OCc1cn([C@H]2C[C@H](c3ccccc3)N(CC3CCCCC3)C[C@H]2O)nn1)c1ccccc1	u	n
CC(C)=CCCC(C)=CCON=C1C[C@@H](O)[C@@H](O)[C@@H]2[C@H]3C(=O)N(c4cccc(Oc5ccccc5)c4)C(=O)[C@@H]3CC[C@H]12	n[8.59 µM]	n[8.59 µM]
CN1CC[C@@]23CCCCC2C1Cc1ccc(O)cc13 (some centres undefined)	n	n
Cc1cccc(CNc2nc(-c3cccc(NS(C)(=O)=O)c3)nc3ccccc23)c1	u	n
CN1CCC(=C2c3ccccc3Sc3ccccc32)CC1	3.98µM	u
FC(F)(F)c1ccccc1-c1ccc2ncnc(NC3CCNCC3)c2c1	11.2µM	n
CC(C)C1C(=O)N(Cc2cn(CCC3OCCCO3)nn2)CCS(=O)(=O)N1Cc1ccc(-c2ccccc2)cc1 (centres undefined)	n	x
COc1ccc(CCN2CCC(Nc3nc4ccccc4n3Cc3ccc(F)cc3)CC2)cc1	3.98µM	31.6µM!
CCCCCC(=O)N1C[C@H](O)[C@@H](n2cc(-c3ccc(F)cc3)nn2)C[C@H]1c1ccccc1	n	n
O=C(O)Cc1ccc(O)c(O)c1	n	n
